Assay results taken from PubChem BioAssay (NCI).
Compounds without any hit were thinned out: in the full panel of roughly 79,000, 15% have a hit. Calls of active or inactive are those of the source. No stated cut-off is given here; in the data, active means growth inhibition above about 70%; inactive means the rest.

Key:
[1] = NCI Yeast Anticancer Drug Screen. Data for the rad52 strain (AID 147);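 further: 0% = growth of vehicle-treated control cultures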; conditions: S. cerevisiae rad52 mutant growth inhibition, hits give high values
Method in brief: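 Vehicle-treated cultures served as the reference for growth inhibition of compound-exposed yeast bearing a DNA repair mutation.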

[2] = NCI Yeast Anticancer Drug Screen. Data for the wt1 strain (AID 149);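 further: 0% = growth of vehicle-treated wt1 cultures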; conditions: S. cerevisiae wt1 strain (SPY 50644) growth inhibition, hits give high values
Method in brief: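 wt1 strain grown with compound or vehicle; inhibition taken from the growth difference.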

[3] = NCI Yeast Anticancer Drug Screen. Data for the rad50EPP+ strain (AID 151);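 further: 0% = growth of vehicle-treated control cultures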; conditions: S. cerevisiae rad50 mutant strain, hits give high values
Method in brief: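 In this screen, rad50EPP+ yeast were exposed to compounds. Growth inhibition was scored against vehicle-treated controls.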

[4] = NCI Yeast Anticancer Drug Screen. Data for the rad50 strain (AID 155);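 further: 0% = growth of vehicle-only cultures of the same strain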; conditions: S. cerevisiae rad50 strain growth inhibition, hits give high values
Method in brief: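 DNA repair mutant yeast, compound exposure, growth read-out; inhibition is taken relative to vehicle.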

[5] = NCI Yeast Anticancer Drug Screen. Data for the mec2-1 strain (AID 157); conditions: S. cerevisiae mec2-1 strain, hits give high values
Method in brief: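 Vehicle-treated cultures served as reference for growth inhibition of compound-exposed mec2-1 yeast.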

[6] = NCI Yeast Anticancer Drug Screen. Data for the rad14 strain (AID 159);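 further: 0% = growth of vehicle-treated control cultures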; conditions: S. cerevisiae rad14 strain growth inhibition, hits give high values
Method in brief: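 DNA repair-defective yeast, compound-exposed; % growth inhibition derived by comparison with vehicle-treated controls.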

[7] = NCI Yeast Anticancer Drug Screen. Data for the sgs1 mgt1 strain (AID 161);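 further: 0% = growth of cultures given vehicle only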; conditions: S. cerevisiae sgs1 mgt1 strain, hits give high values
Method in brief: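 Inhibition of yeast growth, normalised to vehicle-treated controls, is reported for a strain bearing genetic alterations in DNA damage repair.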

[8] = NCI Yeast Anticancer Drug Screen. Data for the CLN2oe strain (AID 163);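 further: 0% = growth of vehicle-only control cultures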; conditions: S. cerevisiae CLN2oe strain, hits give high values
Method in brief: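 Inhibition relative to vehicle-treated yeast is reported. Cells: strain with genetic alteration in cell-cycle control, grown with compound.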

[9] = NCI Yeast Anticancer Drug Screen. Data for the cln2 rad14 strain (AID 165);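 further: 0% = growth equal to vehicle treated cultures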; conditions: S. cerevisiae cln2 rad14 strain, hits give high values
Method in brief: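 Each compound was tested on cln2 rad14 yeast. Inhibition of growth was calculated against vehicle-exposed controls.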

[10] = NCI Yeast Anticancer Drug Screen. Data for the bub3 strain (AID 167); conditions: S. cerevisiae bub3 mutant strain, hits give high values
Method in brief: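 In this screen, a yeast mutant lacking normal mitotic checkpoint function is challenged with compound. Relative growth versus vehicle gives the inhibition value.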

[11] = NCI Yeast Anticancer Drug Screen. Data for the wt2 strain (AID 169);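 further: 0% = growth of vehicle-treated yeast cultures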; conditions: S. cerevisiae wt2 strain growth inhibition, hits give high values
Method in brief: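 Inhibition of yeast growth was determined after compound treatment, normalised to controls receiving only vehicle.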

[12] = NCI Yeast Anticancer Drug Screen. Data for the mlh1 strain (AID 171);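 further: 0% = growth of vehicle-treated control cultures of the same strain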; conditions: S. cerevisiae mlh1 strain growth inhibition, hits give high values
Method in brief: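 Vehicle-normalised growth inhibition of a repair- or checkpoint-altered yeast strain following compound treatment.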

[13] = NCI Yeast Anticancer Drug Screen. Data for the sgs1 strain (AID 173);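 further: 0% = growth of vehicle-only control cultures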; conditions: S. cerevisiae sgs1 mutant, hits give high values
Method in brief: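 Screen format: yeast with repair or checkpoint alterations, compound exposure, growth read relative to vehicle.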

[14] = NCI Yeast Anticancer Drug Screen. Data for the mlh1 rad18 strain (AID 175); conditions: S. cerevisiae mlh1 rad18 strain growth inhibition, hits give high values
Method in brief: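 Vehicle-treated cultures served as the reference for growth inhibition in a yeast strain carrying DNA damage repair alterations exposed to each compound.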

[15] = NCI Yeast Anticancer Drug Screen. Data for the rad18 strain (AID 177); conditions: S. cerevisiae rad18 mutant growth inhibition, hits give high values
Method in brief: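 Test articles were incubated with altered yeast defective in DNA damage repair. Results are given as inhibition of growth versus vehicle.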

[16] = at 5.0 µM (retest, dose inferred, filed as 0.5)
[17] = at 50.0 µM (retest, dose inferred, filed as 5.0)

Measured: growth inhibition

CC1(C)C(O)OC(O)C1(C)C (stereo not drawn)
active: [15]; at 100.0 µM 77%
inactive: [1]; at 1.2 µM 0% | [1]; at 3.7 µM 0% | [1]; at 11.0 µM 2% | [1]; at 33.0 µM 7% | [1]; at 100.0 µM 30% | [2]; at 1.2 µM 0% | [2]; at 3.7 µM 0% | [2]; at 11.0 µM 4% | [2]; at 33.0 µM 2% | [2]; at 100.0 µM 8% | [3]; at 1.2 µM 0% | [3]; at 3.7 µM -1% | [3]; at 11.0 µM 2% | [3]; at 33.0 µM 1% | [3]; at 100.0 µM 12% | [4]; at 1.2 µM -1% | [4]; at 3.7 µM -2% | [4]; [16] 15% | [4]; at 11.0 µM 0% | [4]; at 33.0 µM 5% | [4]; [17] 8% | [4]; at 50.0 µM 69% | [4]; at 100.0 µM 25% | [5]; at 1.2 µM 0% | [5]; at 3.7 µM 2% | [5]; [16] 1% | [5]; at 11.0 µM 2% | [5]; at 33.0 µM 6% | [5]; [17] -10% | [5]; at 50.0 µM 29.4% | [5]; at 100.0 µM 23% | [6]; at 1.2 µM -2% | [6]; at 3.7 µM -2% | [6]; at 11.0 µM 0% | [6]; at 33.0 µM 3% | [6]; at 100.0 µM 22% | [7]; [16] -9% | [7]; [17] 14% | [7]; at 50.0 µM 58.5% | [8]; at 1.2 µM -10% | [8]; at 3.7 µM -3% | [8]; at 11.0 µM 0% | [8]; at 33.0 µM -5% | [8]; at 100.0 µM 3% | [9]; [16] 32% | [9]; [17] 7% | [9]; at 50.0 µM 24.4% | [10]; at 1.2 µM -7% | [10]; at 3.7 µM -7% | [10]; [16] -8% | [10]; at 11.0 µM -6% | [10]; at 33.0 µM -8% | [10]; [17] -13% | [10]; at 50.0 µM 37.4% | [10]; at 100.0 µM -6% | [11]; at 1.2 µM -1% | [11]; at 3.7 µM 1% | [11]; at 11.0 µM 5% | [11]; at 33.0 µM 5% | [11]; at 100.0 µM 10% | [12]; at 1.2 µM 0% | [12]; at 3.7 µM -1% | [12]; at 11.0 µM 4% | [12]; at 33.0 µM 6% | [12]; at 100.0 µM 18% | [13]; at 1.2 µM 1% | [13]; at 3.7 µM 5% | [13]; at 11.0 µM 11% | [13]; at 33.0 µM 25% | [13]; at 100.0 µM 63% | [14]; [16] 3% | [14]; [17] 56% | [14]; at 50.0 µM 60.8% | [15]; at 1.2 µM -1% | [15]; at 3.7 µM 2% | [15]; at 11.0 µM 13% | [15]; at 33.0 µM 31%

CCC(C)COC(=O)Nc1cccc(Cl)c1 (stereo not drawn)
active: [1]; at 100.0 µM 91% | [2]; at 100.0 µM 99% | [3]; at 100.0 µM 72% | [4]; at 50.0 µM 98.9% | [4]; at 100.0 µM 99% | [5]; at 50.0 µM 98.1% | [5]; at 100.0 µM 98% | [6]; at 100.0 µM 99% | [7]; at 50.0 µM 98.8% | [8]; at 100.0 µM 99% | [9]; at 50.0 µM 97.5% | [10]; at 50.0 µM 98.6% | [10]; at 100.0 µM 99% | [11]; at 33.0 µM 82% | [11]; at 100.0 µM 99% | [12]; at 100.0 µM 99% | [13]; at 33.0 µM 87% | [13]; at 100.0 µM 99% | [15]; at 100.0 µM 98%
inactive: [1]; at 1.2 µM 5% | [1]; at 3.7 µM 6% | [1]; at 11.0 µM 11% | [1]; at 33.0 µM 59% | [2]; at 1.2 µM 1% | [2]; at 3.7 µM -1% | [2]; at 11.0 µM 0% | [2]; at 33.0 µM 6% | [3]; at 1.2 µM 6% | [3]; at 3.7 µM 15% | [3]; at 11.0 µM 39% | [3]; at 33.0 µM 61% | [4]; at 1.2 µM 9% | [4]; at 3.7 µM 22% | [4]; [16] -7% | [4]; at 11.0 µM 25% | [4]; at 33.0 µM 68% | [4]; [17] 54% | [5]; at 1.2 µM -5% | [5]; at 3.7 µM -10% | [5]; [16] -1% | [5]; at 11.0 µM -34% | [5]; at 33.0 µM -1% | [5]; [17] 32% | [6]; at 1.2 µM 3% | [6]; at 3.7 µM 2% | [6]; at 11.0 µM 2% | [6]; at 33.0 µM 34% | [7]; [16] -4% | [7]; [17] 53% | [8]; at 1.2 µM 0% | [8]; at 3.7 µM 1% | [8]; at 11.0 µM -7% | [8]; at 33.0 µM 4% | [9]; [16] -24% | [9]; [17] 1% | [10]; at 1.2 µM -2% | [10]; at 3.7 µM -4% | [10]; [16] -14% | [10]; at 11.0 µM 12% | [10]; at 33.0 µM 27% | [10]; [17] 25% | [11]; at 1.2 µM -2% | [11]; at 3.7 µM -2% | [11]; at 11.0 µM -2% | [12]; at 1.2 µM -6% | [12]; at 3.7 µM -5% | [12]; at 11.0 µM -7% | [12]; at 33.0 µM 57% | [13]; at 1.2 µM 0% | [13]; at 3.7 µM 2% | [13]; at 11.0 µM 7% | [15]; at 1.2 µM 4% | [15]; at 3.7 µM 5% | [15]; at 11.0 µM 1% | [15]; at 33.0 µM 27%

CC(C)(C)c1ccc2c(c1)C(=O)c1ccccc1C2=O
inactive: [1]; at 1.2 µM -9% | [1]; at 3.7 µM -13% | [1]; at 11.0 µM -15% | [1]; at 33.0 µM -6% | [1]; at 100.0 µM 4% | [2]; at 1.2 µM 0% | [2]; at 3.7 µM 12% | [2]; at 11.0 µM 14% | [2]; at 33.0 µM 12% | [2]; at 100.0 µM 15% | [3]; at 1.2 µM -9% | [3]; at 3.7 µM -1% | [3]; at 11.0 µM 18% | [3]; at 33.0 µM 27% | [3]; at 100.0 µM 28% | [4]; at 1.2 µM -17% | [4]; at 3.7 µM -18% | [4]; [16] 14% | [4]; at 11.0 µM -19% | [4]; at 33.0 µM 8% | [4]; [17] 5% | [4]; at 50.0 µM -2.85% | [4]; at 100.0 µM 6% | [5]; at 1.2 µM -6% | [5]; at 3.7 µM -6% | [5]; [16] 8% | [5]; at 11.0 µM -6% | [5]; at 33.0 µM -9% | [5]; [17] 8% | [5]; at 50.0 µM -17.9%
